Results filed as inconclusive are left out. Activity calls are given as the source filed them. Calls follow the shape of the dose curve; as a rule, active = well fitted cell-killing curve with a large enough effect; inconclusive = small, poorly fitted or top-dose-only effect, or effect the other way; inactive = no such curve, though single readings can be large or run the other way.
assay: Quantitative High-Throughput drug screen in 47 multiple myeloma cell lines against the NCATS MIPE library collection: OCIMY7_PLB cell viability assay (AID 1918987); conditions: OCI-MY7 myeloma viability, CellTiter-Glo ATP, 48 h; series mostly up to 45.8 µM
Procedure, shortened: (§1)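 Readout: median RLU from CellTiter-Glo after 5 min at room temperature. Preceding step was 48 h drug treatment of 500 cells/well at 37 °C, 5% CO2, with DMSO-only and media-only control wells.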
Also: nearly all actives have a fitted effect of over 65% in size.
Potency is read from the fitted curve at half-maximal effect.

SMILES	Potency
C[C@H]([C@H](O)CCC(C)(C)O)[C@H]1CC[C@@]2(O)C3=CC(=O)[C@@H]4C[C@@H](O)[C@@H](O)C[C@]4(C)[C@@H]3CC[C@]12C	inactive
C1=C2CCCN[C@H]2[C@@H]2C[C@H]1[C@@H]1CCCCN1C2	inactive
CC(=Cc1csc(C)n1)[C@@H]1C[C@H]2O[C@@H]2CCC[C@H](C)[C@@H](O)[C@@H](C)C(=O)C(C)(C)[C@@H](O)CC(=O)O1	inactive
C[C@@H]1CC[C@H]2[C@@H](C)C(=O)O[C@@H]3O[C@@]4(C)CC[C@H]1[C@]32OO4	1870 nM (active)
O=c1[nH]c2ccc(Cl)cc2c(N[C@@H]2CN3CCC2CC3)c1-c1nc2ccccc2[nH]1	59 nM (active)
COCC1(CO)C(=O)C2CCN1CC2 (stereo unspecified)	469 nM (active)
CC[C@@]1(O)C(=O)OCc2c1cc1n(c2=O)Cc2cc3ccccc3nc2-1	1 nM (active)
CN1CCN(c2ccc([N+](=O)[O-])c3no[n+]([O-])c23)CC1	4180 nM (active)
C[C@@H]1O[C@@H](O[C@@H]2C=C3CC[C@@H]4[C@@H](CC[C@]5(C)[C@H](c6ccc(=O)oc6)CC[C@@]45O)[C@@]3(C)CC2)[C@H](O)[C@H](O)[C@H]1O	13.2 nM (active)
CC=C(C)C(=O)O[C@H]1C(C)=C2[C@@H]3OC(=O)[C@@](C)(O)[C@@]3(O)[C@@H](OC(=O)CCC)C[C@](C)(OC(C)=O)[C@@H]2[C@@H]1OC(=O)CCCCCCC	264 nM (active)

assay: Quantitative High-Throughput drug screen in 47 multiple myeloma cell lines against the NCATS MIPE library collection: OCIMY5_PLB cell viability assay (AID 1918988); conditions: OCI-MY5 myeloma viability, ATP luminescence, 48 h; series mostly up to 45.8 µM
Procedure, shortened: as §1

SMILES	Potency
C1=C2CCCN[C@H]2[C@@H]2C[C@H]1[C@@H]1CCCCN1C2	inactive
CC(=Cc1csc(C)n1)[C@@H]1C[C@H]2O[C@@H]2CCC[C@H](C)[C@@H](O)[C@@H](C)C(=O)C(C)(C)[C@@H](O)CC(=O)O1	inactive
CO[C@H]1CCC(O[C@H]2C[C@H]([C@]3(C)CC[C@]4(C[C@H](O)[C@@H](C)[C@@H]([C@@H](C)C=C(C)C(=O)[C@H](C)C[C@H](C)C(=O)O)O4)O3)O[C@]3(O[C@@H]([C@H]4O[C@@](O)(CO)[C@H](C)C[C@H]4C)C[C@H]3C)[C@H]2C)O[C@H]1C (stereo partly specified)	132 nM (active)
O=c1[nH]c2ccc(Cl)cc2c(N[C@@H]2CN3CCC2CC3)c1-c1nc2ccccc2[nH]1	83.3 nM (active)
CC(C)(C)[C@]1(O)C[C@@H]2OC(=O)C[C@@]23C(=O)O[C@@H]2OC(=O)[C@H](O)C213 (stereo partly specified)	inactive
COc1ccc(N(C(=O)Oc2c(C)cccc2C)c2ccnc(Nc3ccc(N4CCN(C)CC4)cc3)n2)c(OC)c1	1180 nM (active)
C[C@]12COC(=O)C[C@@H]1CC[C@@H]1[C@H]2CC[C@@]2(C)[C@H]1CC[C@]2(C)O	inactive
C=C[C@@H]1CN2CCC1C[C@@H]2[C@@H](O)c1ccnc2ccccc12 (stereo partly specified)	20900 nM (active)
C[C@H]1CCCC=CC2C[C@H](O)C[C@@H]2[C@H](O)C=CC(=O)O1 (stereo partly specified)	inactive
CC1=C(O)C(=O)C=C2C1=CC=C1[C@@]2(C)CC[C@@]2(C)[C@@H]3C[C@](C)(C(=O)O)CC[C@]3(C)CC[C@]12C	296 nM (active)
CCN1CCN(C(=O)Cc2ccc(Nc3ncc(F)c(Nc4ccc(C(=O)Nc5ccccc5Cl)cc4)n3)cc2)CC1	2640 nM (active)
O=S(=O)(F)Cc1ccccc1	inactive
CC(C)[C@]12O[C@@H]1[C@@H]1O[C@]13[C@]1(O[C@H]1C[C@@H]1C4=C(CC[C@@]13C)C(=O)OC4)[C@H]2O	inactive
O=c1[nH]c2ccccc2n1C1CCN(Cc2ccc(-c3[nH]c4cc5ncnc5cc4nc3-c3ccccc3)cc2)CC1	16600 nM (active)
CCCC[N+]1(C)[C@H]2CC(OC(=O)[C@H](CO)c3ccccc3)C[C@H]1[C@H]1O[C@H]12 (stereo partly specified)	inactive
O=C(Nc1ccncc1)C(=O)c1cn(Cc2ccc(Cl)cc2)c2ccccc12	37.2 nM (active)
CSCC[C@@H](NC(=O)[C@@H](Cc1ccccc1)NC(=O)CNC(=O)CNC(=O)[C@@H](N)Cc1ccc(O)cc1)C(=O)O	inactive
COCC1(CO)C(=O)C2CCN1CC2 (stereo unspecified)	2640 nM (active)
c1ccc2c(CN3CCNCC3)cccc2c1	inactive
CCc1c(C(=O)C(N)=O)c2c(OCC(=O)O)cccc2n1Cc1ccccc1	inactive
C=CCON=C(C[C@H]1O[C@@H]2O[C@]3(C)CC[C@@H]4[C@H](C)CC[C@@H]([C@H]1C)[C@@]24OO3)[C@H]1O[C@@H]2O[C@]3(C)CC[C@H]4[C@H](C)CC[C@@H]([C@@H]1C)[C@@]24OO3	187 nM (active)

Source: PubChem BioAssay (NCATS)
